Compound activity (PubChem BioAssay)
Tau fibril ThT: inhibitors of human tau fibril formation, thioflavin T binding; recombinant tau K18 P301L, heparin-induced fibrillization, ThT fluorescence; AID 1460; Potency, µM (series often up to 57.4 µM), hits mostly inhibitors; P10636; 2.1% of 270,000 active; further: nearly all actives have a fitted effect of over 55% in size
Target sequence (P10636 561-689 P618L limits assumed): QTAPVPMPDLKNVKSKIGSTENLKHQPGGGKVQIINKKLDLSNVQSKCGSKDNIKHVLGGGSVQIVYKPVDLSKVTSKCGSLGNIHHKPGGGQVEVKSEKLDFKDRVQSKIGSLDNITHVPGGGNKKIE
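Aggregation was driven by heparin (20 uM final) acting on recombinant tau […] bearing P301L in 100 mM sodium acetate pH 7; fibrils were detected with Thioflavin T.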
Tau fibril FP: inhibitors of human tau fibril formation. P10636. K18 P301L tau heparin fibrillization, Alexa594 FP, 6 h. Potency, µM (doses to about 57.7 µM), usual class: inhibitors. 0.39% of 280,000 active. AID 1468; further: nearly all actives have a fitted effect of over 55% in size
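Compound effects on tau fibrillization are measured by Alexa 594 fluorescence polarization (ex 555, em 632 nm). K18 P301L tau is used at 15 uM with 0.24 uM labeled tracer, and 20 uM heparin induces aggregation over 6 hr at 37 C.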
Tau fluor counter: counter-screen for tau fibril formation inhibitors. tau K18 P301L Alexa594 fluorescence, heparin fibrillization. Potency, µM (top dose mostly 57.7 µM). 0.93% of 280,000 active; further: nearly all actives have a fitted effect of over 55% in size
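Human tau K18 P301L (15 uM unlabeled, 0.24 uM Alexa 594-labeled) in 100 mM sodium acetate pH 7 with 20 uM heparin, 6 hr at 37 C. ThT 30 uM added, 1 hr ambient; Alexa 594 FP and total fluorescence read at 555/632 nm.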
HPGD block: HPGD (human) dehydrogenase inhibition | purified HPGD, NADH fluorescence kinetic, PGE2 substrate | Potency, µM, most hits filed as inhibitors | 4.3% of 150,000 active; active means well fitted inhibition curve with a large enough effect, not every such curve was filed as active; inconclusive means small, poorly fitted or top-dose-only effect, or another doubt; inactive means no such curve, though single readings can be large or run the other way
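20 nM HPGD preincubated 15 min at room temperature with compound in 50 mM Tris-HCl pH 8, 0.01% Tween 20. Started with 1 mM NAD+ and 30 uM prostaglandin E2; NADH fluorescence (360/450 nm) read 5 times over 30-s intervals, last minus first.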
KDM4E inh: inhibitors of human JMJD2E histone demethylase; B2RXH2; JMJD2E catalytic domain, FDH-coupled NADH fluorescence (FDH is formaldehyde dehydrogenase); Potency, µM (titrated, usually from 57.1 µM), hits mostly inhibitors; 1.6% of 230,000 active; AID 2147; active means well fitted inhibition curve with a large enough effect, not every such curve was filed as active; inconclusive means small, poorly fitted or top-dose-only effect, or another doubt; inactive means no such curve, though single readings can be large or run the other way; further: nearly all actives have a fitted effect of over 50% in size
ALDH1A1 inh: ALDH1A1 (human) enzyme inhibition; P00352; 7.3% of 220,000 active; Purified ALDH1A1, NADH fluorescence, propionaldehyde substrate; Potency, µM (highest dose often 75.3 µM), usual class: inhibitors; active means well fitted inhibition curve with a large enough effect, not every such curve was filed as active; inconclusive means small, poorly fitted or top-dose-only effect, or another doubt; inactive means no such curve, though single readings can be large or run the other way
Target sequence (P00352 whole entry, looked up): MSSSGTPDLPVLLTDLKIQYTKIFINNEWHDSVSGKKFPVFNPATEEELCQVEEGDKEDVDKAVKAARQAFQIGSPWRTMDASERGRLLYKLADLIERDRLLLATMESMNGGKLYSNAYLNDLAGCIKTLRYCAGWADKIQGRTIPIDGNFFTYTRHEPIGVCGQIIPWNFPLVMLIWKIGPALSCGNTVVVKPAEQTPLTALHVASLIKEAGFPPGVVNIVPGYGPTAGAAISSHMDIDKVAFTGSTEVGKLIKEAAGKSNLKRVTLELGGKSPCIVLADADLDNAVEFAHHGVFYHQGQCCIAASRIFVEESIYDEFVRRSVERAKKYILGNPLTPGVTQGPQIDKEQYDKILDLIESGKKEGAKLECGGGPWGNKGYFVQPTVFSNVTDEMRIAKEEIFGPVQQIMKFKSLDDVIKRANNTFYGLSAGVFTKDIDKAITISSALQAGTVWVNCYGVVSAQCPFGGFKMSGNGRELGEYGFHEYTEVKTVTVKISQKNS
Numbers stand for hits; ! = not confirmed by another sample; [ ] = dose if it differs, or a comment. Rows were chosen to be rich in hits. Some 9.9% of all compounds tested hit in one or more screens of this group. Unless noted, the call rests on the fitted dose curve; in most records, active means well fitted curve in the direction sought with a large enough effect; inconclusive means small, poorly fitted or top-dose-only effect, or another doubt; inactive means no such curve, though single readings can be large; an effect the other way counts as inactive or inconclusive.

What do the screens show for `O=C(Cn1cnc2c(nnn2Cc2ccc(F)cc2)c1=O)NCc1ccccc1`?
Tau fibril FP: inactive; Tau fluor counter: inactive; KDM4E inh: inactive

What do the screens show for `CC(=O)N(Cc1ccc(F)cc1)c1cccc(C)c1C`?
Tau fibril ThT: inactive; Tau fibril FP: inactive; Tau fluor counter: inactive; KDM4E inh: inactive; ALDH1A1 inh: inactive

How did O=C(c1cnn(-c2ccccc2)c1)c1ccccc1O do in these assays?
Tau fibril ThT: inconclusive; Tau fibril FP: inactive; Tau fluor counter: inactive; HPGD block: 13µM; KDM4E inh: inactive; ALDH1A1 inh: inactive

What do the screens show for `CCOC(=O)c1nc(Nc2ccc(C(=O)OC(C)C)cc2)c2ccccc2n1`?
Tau fibril ThT: inactive; Tau fibril FP: inconclusive; Tau fluor counter: inconclusive

How did CCN1/C(=C/c2ccc3cc(C)ccc3[n+]2CC)Sc2ccccc21 do in these assays?
Tau fibril ThT: 17.8µM; Tau fibril FP: inconclusive; Tau fluor counter: inactive; HPGD block: inactive; KDM4E inh: inactive; ALDH1A1 inh: inactive

How did CCOC(=O)c1ccc(NC(=O)c2c(NC(C)=O)sc3c2CCC(C)C3)cc1 (stereo unspecified) do in these assays?
Tau fibril ThT: inconclusive; Tau fibril FP: inactive; Tau fluor counter: inactive

Results for CCOc1ccc(C(=O)Nc2cc(-c3cn4cccnc4n3)ccc2C)cc1OCC ?
Tau fibril ThT: inactive; Tau fibril FP: inactive; Tau fluor counter: inactive

How did Cc1ccc(-c2nn(C)c(=O)c3ccccc23)cc1S(=O)(=O)N1CCOCC1 do in these assays?
Tau fibril ThT: inactive; Tau fibril FP: inactive; Tau fluor counter: inactive; HPGD block: 14µM; KDM4E inh: inactive; ALDH1A1 inh: inactive

What do the screens show for `O=S(=O)(/N=C/c1c(O)ccc2ccccc12)c1cccs1`?
Tau fibril ThT: inconclusive; Tau fibril FP: inconclusive; Tau fluor counter: inactive; HPGD block: inconclusive; KDM4E inh: inconclusive; ALDH1A1 inh: 11µM

What do the screens show for `CC1CCC2C(=O)N3C(CCC(C)C3c3ccc(-c4ccco4)cc3)C(=O)N2C1c1ccc(-c2ccco2)cc1` (stereo unspecified)?
Tau fibril ThT: inactive[11.5 µM]; Tau fibril FP: inactive[11.6 µM]; Tau fluor counter: inactive[11.6 µM]; ALDH1A1 inh: 3.2µM

How did CO[C@H]1C[C@@H]2CC[C@@H](C)[C@@](O)(O2)C(=O)C(=O)N2CCCC[C@H]2C(=O)OC([C@H](C)C[C@@H]2CC[C@@H](O)[C@H](OC)C2)CC(=O)[C@H](C)/C=C(\C)[C@@H](O)[C@@H](OC)C(=O)[C@H](C)C[C@H](C)/C=C/C=C/C=C/1C (stereo partly specified) do in these assays?
Tau fibril ThT: inconclusive; Tau fibril FP: inactive; Tau fluor counter: inactive; HPGD block: inactive; ALDH1A1 inh: 18µM!

Results for CCC(C)NC(=O)c1cnn2c(C)c3c(nc12)CCCC3 (stereo unspecified) ?
Tau fibril ThT: inactive; Tau fibril FP: inactive; Tau fluor counter: inactive; HPGD block: inconclusive; KDM4E inh: inconclusive; ALDH1A1 inh: inconclusive

How did O=C(CCc1ccccc1)NCCSc1ccccc1 do in these assays?
Tau fibril ThT: inactive; Tau fibril FP: inactive; Tau fluor counter: inactive; KDM4E inh: inactive; ALDH1A1 inh: inactive

Results for COc1ccc(-c2nc(CSCC(=O)N3CCN(C)CC3)c(C)o2)cc1OC ?
Tau fibril ThT: inactive; Tau fibril FP: inactive; Tau fluor counter: inactive; HPGD block: inactive; KDM4E inh: inconclusive; ALDH1A1 inh: inactive

Results for NNC(=O)c1ccc2[nH]c3c(c2c1)CCCC3 ?
Tau fibril ThT: inconclusive; Tau fibril FP: inactive; Tau fluor counter: inactive; KDM4E inh: inactive; ALDH1A1 inh: 17.8µM

What do the screens show for `C=CCOc1c(Br)cc(/C=N/Nc2ccc(C(=O)O)cc2)cc1OCC`?
Tau fibril ThT: inconclusive; Tau fibril FP: inconclusive; Tau fluor counter: inconclusive; HPGD block: inactive; KDM4E inh: inconclusive; ALDH1A1 inh: inactive

How did COC(=O)N[C@H](c1ccccc1)C(C(C)=O)C(=O)OC (stereo partly specified) do in these assays?
Tau fibril ThT: inactive; Tau fibril FP: inactive; Tau fluor counter: inactive; HPGD block: inactive; KDM4E inh: inactive; ALDH1A1 inh: inactive

How did CCOC(=O)c1c(NC(=O)CSc2n[nH]c(-c3ccco3)n2)sc(C)c1C do in these assays?
Tau fibril ThT: inactive; Tau fibril FP: inactive; Tau fluor counter: inconclusive; HPGD block: 15.8µM; KDM4E inh: inactive; ALDH1A1 inh: inactive

Results for CCCCC[n+]1ccn(C2=C([O-])c3ccccc3C(=O)/C2=N\S(=O)(=O)c2ccc(Br)cc2)c1 ?
Tau fibril ThT: 11µM; Tau fibril FP: inconclusive; Tau fluor counter: inconclusive; KDM4E inh: inactive

How did CN1C(=O)/C(=C/c2ccc(O)c([N+](=O)[O-])c2)N(C)C1=S do in these assays?
Tau fibril ThT: 4.47µM; Tau fibril FP: inactive; Tau fluor counter: inactive; KDM4E inh: inactive; ALDH1A1 inh: inactive

Results for Cc1ccc(-n2nnnc2-c2cccc(C)c2)cc1 ?
Tau fibril ThT: inactive; Tau fibril FP: inactive; Tau fluor counter: inactive; KDM4E inh: inactive; ALDH1A1 inh: inactive

What do the screens show for `CC(C)CCNC(=O)c1ccc(Cl)c(NC(=O)Cc2ccccc2)c1`?
Tau fibril ThT: inactive; Tau fibril FP: inactive; Tau fluor counter: inactive; HPGD block: inactive; KDM4E inh: inactive; ALDH1A1 inh: inactive

How did O=C1Nc2ccccc2C(=O)N2CCC[C@@H]12 do in these assays?
Tau fibril ThT: inactive; Tau fibril FP: inactive; Tau fluor counter: inactive; HPGD block: inactive; KDM4E inh: inactive; ALDH1A1 inh: inactive

How did O=C(COC(=O)c1c2c(nc3ccccc13)/C(=C/c1ccco1)CC2)NC1CCCC1 do in these assays?
Tau fibril ThT: inconclusive; Tau fibril FP: inactive; Tau fluor counter: inconclusive; HPGD block: inactive; KDM4E inh: 25.1µM; ALDH1A1 inh: inconclusive

Results for CCC(=O)Nc1nc(C)c(-c2csc(Nc3cccc(C(=O)O)c3)n2)s1 ?
Tau fibril ThT: 4µM; Tau fibril FP: inactive; Tau fluor counter: inactive; KDM4E inh: inactive; ALDH1A1 inh: inconclusive

Results for O=C(CN1C(=O)CCC1=O)Nc1ccc(Br)cc1 ?
Tau fibril ThT: inactive; Tau fibril FP: inactive; Tau fluor counter: inactive; HPGD block: inactive; KDM4E inh: inactive; ALDH1A1 inh: 2.51µM

What do the screens show for `O=C(c1ccc(=O)[nH]n1)N1CCc2ccccc2C1`?
Tau fibril ThT: inactive; Tau fibril FP: inactive; Tau fluor counter: inactive; KDM4E inh: inactive

Results for COc1cc(S(=O)(=O)N2CCN(C)CC2)c(OC)cc1Cl ?
Tau fibril ThT: inactive; Tau fibril FP: inconclusive; Tau fluor counter: inactive; HPGD block: inactive; KDM4E inh: inactive; ALDH1A1 inh: inactive

How did Cc1cc2nc3c(=O)[nH]c(=O)[nH]c3nc2c([N+](=O)[O-])c1N do in these assays?
Tau fibril ThT: 14µM; Tau fibril FP: inconclusive; Tau fluor counter: inconclusive; KDM4E inh: inconclusive; ALDH1A1 inh: inactive
